Source: PubChem BioAssay (NCATS)
Records with an inconclusive call do not appear. Entries that show only a call come without a potency. The source made the active and inactive calls. Calls follow the shape of the dose curve; as a rule, active = well fitted inhibition curve with a large enough effect; inconclusive = small, poorly fitted or top-dose-only effect; inactive = flat fitted curve, though single readings scatter.

Test system: CP203
Assay: qHTS profiling for inhibitors of Plasmodium falciparum proliferation (AID 504749); also: nearly all actives have a fitted effect of over 60% in size
Conditions: P. falciparum in erythrocytes, SYBR Green DNA, 72 h; series mostly up to 28.7 µM
Excerpt: NIH National Institute of Allergy and Infectious Diseases [NIAID] NIH Chemical Genomics Center [NCGC] MLPCN Grant: None Assay Provider: Xinzhuan Su, NIAID NCGC Assay Overview: Plasmodium falciparum is a virulent malarial parasite that kills 1-2 million people worldwide each year. Transmitted by mosquitoes, the sporozoite form of the parasite enters the blood stream to infect hepatocytes, where they become merozoites that infect red blood cells (erythrocytes). Within erythrocytes, merozoites begin a […] cycle of growth and division, after which the parasite is released to infect new red blood cells. Gametocytes, which form within erythrocytes as well, circulate in the bloodstream and are ingested by the mosquito, thereby completing the life cycle. To profile malarial isolates for differential chemical responses and to identify inhibitors of malarial growth, an assay that measures P. falciparum growth and replication within erythrocytes was employed. This assay uses a DNA binding fluorescent dye (SYBR Green) to detect parasite DNA following cell lysis. Because mature erythrocytes lack DNA, only Plasmodium-derived DNA is detected.
NCGC Assay Protocol Summary: The SYBR Green viability assay was adapted from a method described previously (Plouffe et al., 2008). For screening 3 ul culture medium was dispensed into 1536 well black clear bottom plates (Aurora Biotechnologies) using a Multidrop Combi (Thermo Fisher Scientific Inc.), 23 nL compounds in DMSO were added by a pin tool (Kalypsys), and 5 ul of erythrocytes infected with P. falciparum (0.3% parasitemia, 2.5% hematocrit final concentration) were added. The plates were incubated at 37 C in a humidified incubator in 5% CO2 for 72 h, and 2 ul lysis buffer (20 mM Tris HCl, 10 mM EDTA, 0.16% saponin, 1.6% triton X, 10X SYBR Green I supplied as 10,000X […] by Invitrogen) was added to each well. The plates were mixed for 25 sec with gentle shaking and incubated overnight at room temperature in the dark. The following morning, fluorescence intensity at 485(14) nm excitation and 535(25) nm emission wavelengths was measured on an EnVision (Perkin Elmer) plate reader. Plate reads were normalized relative to the control inhibitor (0.29 uM artemisinin) and vehicle (DMSO) wells present on each plate and then corrected by an algorithm using vehicle-only control plates at the beginning and end of the compound plate stack.
Potency is read from the fitted curve at half-maximal effect.

SMILES | Potency
O=C(O)c1ccc2[nH]cc(CCCCN3CC=C(c4ccccc4)CC3)c2c1 | inactive
Nc1ccncc1 | inactive
NCC1(CC(=O)O)CCCCC1 | inactive
CN(C)CCc1ccc(O)cc1 | inactive
CC(C)CC(N(C)C)C1(c2ccc(Cl)cc2)CCC1 (stereo not given) | inactive
NCCc1cc(O)c(O)cc1O | inactive
CN1CCN(C(=O)O[C@H]2c3nccnc3C(=O)N2c2ccc(Cl)cn2)CC1 | inactive
N[C@@H](Cc1ccc(N(CCCl)CCCl)cc1)C(=O)O | inactive
Oc1ccc(Cl)cc1Cc1ccccc1 | 16.9 µM (active)
Oc1cc(Cl)ccc1Oc1ccc(Cl)cc1Cl | 15.1 µM (active)
CC(C)=CC1C(C(=O)OCc2cccc(Oc3ccccc3)c2)C1(C)C (stereo not given) | inactive
c1ccc2c(c1)OCC(C1=NCCN1)O2 (stereo not given) | inactive
CC(=O)[C@H]1CC[C@H]2[C@@H]3CC[C@H]4C[C@H](O)CC[C@]4(C)[C@H]3C(=O)C[C@]12C | inactive
COc1ccccc1N1CCNCC1 | inactive
NCC(CC(=O)O)c1ccc(Cl)cc1 (stereo not given) | inactive
CC1OC(C)OC(C)O1 (stereo not given) | inactive
CCC(COC(=O)c1cc(OC)c(OC)c(OC)c1)(c1ccccc1)N(C)C (stereo not given) | inactive
Cc1ccc(S(=O)(=O)N[C@@H](CCCCN)C(=O)CCl)cc1 | inactive
Oc1ccccc1-c1ccccc1 | inactive
CC(=O)[C@H]1CC[C@H]2[C@@H]3CC[C@H]4C[C@](C)(O)CC[C@]4(C)[C@H]3CC[C@]12C | inactive

SMILES | Potency
Cc1ncc(CNC(=O)N(CCCl)N=O)c(N)n1 | inactive
CCCC1CCCCN1 (stereo not given) | inactive
Fc1ccc(C(OCCN2CCN(CCCc3ccccc3)CC2)c2ccc(F)cc2)cc1 | 12 µM (active)
CC[N+]1(C)CCCC(OC(=O)C(O)(c2ccccc2)c2ccccc2)C1 (stereo not given) | inactive
N#CC(C#N)=Cc1ccc(O)c(O)c1 | inactive
CCC(C(N)=O)N1CCCC1=O (stereo not given) | inactive
C#CCOC(C(=O)OCCN(C)C)(c1ccccc1)c1ccccc1 | inactive
Cn1c(CCCC(=O)O)nc2cc(N(CCCl)CCCl)ccc21 | inactive
Cc1ccc(-c2nc3ccc(C)cn3c2CC(=O)N(C)C)cc1 | inactive
OCCOc1ccccc1 | inactive
CC(=O)Nc1cc([As](=O)(O)O)ccc1O | inactive
CCOP(=S)(OCC)Oc1cc(C)nc(C(C)C)n1 | inactive
O=c1[nH]c2ccccc2n1C1CCN(CCCC(c2ccc(F)cc2)c2ccc(F)cc2)CC1 | inactive
CCCN1CCC[C@@H]2Cc3[nH]ncc3C[C@H]21 | inactive
C=C1CC[C@@]2(O)[C@H]3Cc4ccc(O)c5c4[C@@]2(CCN3CC2CC2)[C@H]1O5 | inactive
CN1C(=S)CN=C(c2ccccc2)c2cc(Cl)ccc21 | inactive
CC[N+](CC)(CC)CC | inactive
CCC1(C2=NCCN2)Cc2ccccc2O1 (stereo not given) | 10.7 µM (active)
c1ccc(C2CC2)c(OCC2=NCCN2)c1 | inactive
CCN(CC)CCOC(=O)C(O)(c1ccccc1)c1ccccc1 | inactive
